# According to PubChem BioAssay (NCATS):
# Inconclusive results are not listed. Where a call stands in place of a potency, no number is given. Active and inactive are the calls of the source. Calls follow the shape of the dose curve; as a rule, active = well fitted cell-killing curve with a large enough effect; inconclusive = small, poorly fitted or top-dose-only effect, or effect the other way; inactive = no such curve, though single readings can be large or run the other way.
# Assay: Quantitative High-Throughput drug screen in 47 multiple myeloma cell lines against the NCATS MIPE library collection: RPMI8226_ATCC cell viability assay (AID 1919871); also: nearly all actives have a fitted effect of over 30% in size
# Details: RPMI8226 myeloma viability, CellTiter-Glo ATP luminescence, 48 h; series mostly up to 45.8 µM
# Summary of the method: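 ATP-based luminescence (CellTiter-Glo, 5 min RT incubation) quantified surviving cells following two days' treatment with MIPE 4.0 agents at 37 °C, 5% CO2.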
# Potency is read from the fitted curve at half-maximal effect.
row,SMILES,Potency
1,CC(C)(C)NC(=O)Nc1cccc(Nc2ncc(F)c(NC(C)(C)CO)n2)c1,inactive
2,COc1ccc(Cc2nccc3cc(OC)c(OC)cc23)cc1OC,inactive
3,COc1ccc2c(Oc3ccc(NC(=O)c4c(C)n(CC(C)(C)O)n(-c5ccccc5)c4=O)cc3F)ccnc2c1,23.5 µM (active)
4,O=C1C[C@@H](c2ccc(O)cc2)Oc2cc(O)cc(O)c21,inactive
5,O=C(O)c1cc(O)c2c(c1)C(=O)c1cccc(O)c1C2=O,42.9 µM (active)
6,O=C(O)CCC1CCC(c2cc(F)ccc2F)(S(=O)(=O)c2ccc(Cl)cc2)CC1 (configuration not stated),inactive
7,COc1ccc(Cc2ccc(NC(N)=O)cc2)cc1-c1cccc(Cl)c1,inactive
8,CC[C@H]1OC(=O)[C@H](C)C(=O)[C@H](C)[C@@H](O[C@H]2O[C@H](C)C[C@H](N(C)C)[C@@H]2O)[C@](C)(OC)C[C@@H](C)C(=O)[C@H](C)[C@H]2N(CCCCn3cnc(-c4cccnc4)c3)C(=O)O[C@]12C,18.7 µM (active)
9,COc1cccc2c1CCCC2CCCN1CCN(C2CCCCC2)CC1 (configuration not stated),14.8 µM (active)
10,CON=C(C(=O)N[C@@H]1C(=O)N2C(C(=O)OCOC(=O)C(C)(C)C)=C(C=Cc3scnc3C)CS[C@H]12)c1csc(N)n1,inactive
11,NC[C@@H]1O[C@@H](O[C@H]2[C@@H](O)[C@H](O[C@@H]3[C@@H](O)[C@@H](N)C[C@H](N)[C@H]3O[C@H]3O[C@H](CN)[C@@H](O)[C@@H](O)[C@H]3N)O[C@H]2CO)[C@H](N)[C@@H](O)[C@@H]1O,inactive
12,CN(C[C@@H]1COCCO1)S(=O)(=O)Nc1ccc2ccc3ncc(-c4cnn(C)c4)cc3c(=O)c2c1,16.6 µM (active)
13,Cc1c[nH]c(C=C2C(=O)Nc3ccccc32)c1CCC(=O)O,inactive
14,NC(=O)c1cccc(-c2cc(Nc3ccc(OC(F)(F)F)cc3)ncn2)c1,inactive
15,CN(C)c1cc(NC(=O)CNC(C)(C)C)c(O)c2c1C[C@@H]1C[C@H]3[C@H](N(C)C)C(=O)C(C(N)=O)=C(O)[C@@]3(O)C(=O)C1=C2O,inactive
16,CC1(C)Cc2c(sc(NC(=S)NC(=O)c3ccccc3)c2C(=O)O)CO1,inactive
17,O=c1cc(-c2ccc(O)cc2)oc2cc(O)cc(O)c12,23.5 µM (active)
